From the supplement of paper PMC8975748
Where a name gives a salt, the structure may show the parent alone. ± gives the standard deviation of the averaged measurements.

Assays:
[1] = tested on: Saccharomyces cerevisiae BY4741 SeMeCo community; assay: mean cell size (pixel area) (pixels); higher = larger cells; details: 10 µM; 24 h; SM minimal medium
Summary of the method: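 In this assay, mean cell pixel area per well was obtained from automated confocal images of paraformaldehyde-fixed yeast analysed in Harmony. The cells were a Saccharomyces cerevisiae BY4741 community with four plasmids, each complementing one auxotrophy and carrying a fluorescent marker, grown for 24 h in SM medium with drug at a final 10 µM in 384-well plates. Values are averaged across 3 replicates. Same SeMeCo high-content imaging drug screen: Selleck FDA-approved drugs at 10 µM, 24 h in SM medium, 384-well plates, 3 replicates.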

[2] = tested on: Saccharomyces cerevisiae BY4741 SeMeCo community; assay: z-score of prototroph abundance vs DMSO median; higher = larger share of this subpopulation than in DMSO controls; details: 10 µM; 24 h; SM minimal medium; subpopulation (auxotrophy): Prototroph
Summary of the method: (§1)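 Cells of a Saccharomyces cerevisiae BY4741 community, carrying four plasmids that each restored one auxotrophy and encoded a distinct fluorescent protein, were pre-grown overnight to OD600 1.0 and diluted to 0.3. A 70 µl volume was added to 384-well plates acoustically predosed with library drugs (10 µM final) and grown 24 h in minimal SM medium. After paraformaldehyde fixation, automated confocal microscopy was used, with single-auxotroph fluorescent strains for thresholds and autofluorescence correction. The abundance of each subpopulation was scored as a z-score against the vehicle-well median.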

[3] = tested on: Saccharomyces cerevisiae BY4741 SeMeCo community; assay: z-score of subpopulation abundance vs DMSO median, subpopulation auxotrophic for M; higher = larger share of this subpopulation than in DMSO controls; details: 10 µM; 24 h; SM minimal medium; subpopulation (auxotrophy): M
Summary of the method: as §1

[4] = tested on: Saccharomyces cerevisiae BY4741 SeMeCo community; assay: z-score of subpopulation abundance vs DMSO median, subpopulation auxotrophic for L; higher = larger share of this subpopulation than in DMSO controls; details: 10 µM; 24 h; SM minimal medium; subpopulation (auxotrophy): L
Summary of the method: as §1

[5] = tested on: Saccharomyces cerevisiae BY4741 SeMeCo community; assay: z-score of subpopulation abundance vs DMSO median, subpopulation auxotrophic for U; higher = larger share of this subpopulation than in DMSO controls; details: 10 µM; 24 h; SM minimal medium; subpopulation (auxotrophy): U
Summary of the method: as §1

[6] = tested on: Saccharomyces cerevisiae BY4741 SeMeCo community; assay: z-score of subpopulation abundance vs DMSO median, subpopulation auxotrophic for H; higher = larger share of this subpopulation than in DMSO controls; details: 10 µM; 24 h; SM minimal medium; subpopulation (auxotrophy): H
Summary of the method: as §1

[7] = tested on: Saccharomyces cerevisiae BY4741 SeMeCo community; assay: z-score of subpopulation abundance vs DMSO median, subpopulation auxotrophic for LU; higher = larger share of this subpopulation than in DMSO controls; details: 10 µM; 24 h; SM minimal medium; subpopulation (auxotrophy): LU
Summary of the method: as §1

[8] = tested on: Saccharomyces cerevisiae BY4741 SeMeCo community; assay: z-score of subpopulation abundance vs DMSO median, subpopulation auxotrophic for LM; higher = larger share of this subpopulation than in DMSO controls; details: 10 µM; 24 h; SM minimal medium; subpopulation (auxotrophy): LM
Summary of the method: as §1

[9] = tested on: Saccharomyces cerevisiae BY4741 SeMeCo community; assay: z-score of subpopulation abundance vs DMSO median, subpopulation auxotrophic for HM; higher = larger share of this subpopulation than in DMSO controls; details: 10 µM; 24 h; SM minimal medium; subpopulation (auxotrophy): HM
Summary of the method: as §1

[10] = tested on: Saccharomyces cerevisiae BY4741 SeMeCo community; assay: z-score of subpopulation abundance vs DMSO median, subpopulation auxotrophic for UM; higher = larger share of this subpopulation than in DMSO controls; details: 10 µM; 24 h; SM minimal medium; subpopulation (auxotrophy): UM
Summary of the method: as §1

[11] = tested on: Saccharomyces cerevisiae BY4741 SeMeCo community; assay: z-score of subpopulation abundance vs DMSO median, subpopulation auxotrophic for HL; higher = larger share of this subpopulation than in DMSO controls; details: 10 µM; 24 h; SM minimal medium; subpopulation (auxotrophy): HL
Summary of the method: as §1

[12] = tested on: Saccharomyces cerevisiae BY4741 SeMeCo community; assay: z-score of subpopulation abundance vs DMSO median, subpopulation auxotrophic for HLU; higher = larger share of this subpopulation than in DMSO controls; details: 10 µM; 24 h; SM minimal medium; subpopulation (auxotrophy): HLU
Summary of the method: as §1

[13] = tested on: Saccharomyces cerevisiae BY4741 SeMeCo community; assay: z-score of subpopulation abundance vs DMSO median, subpopulation auxotrophic for HLM; higher = larger share of this subpopulation than in DMSO controls; details: 10 µM; 24 h; SM minimal medium; subpopulation (auxotrophy): HLM
Summary of the method: as §1

[14] = tested on: Saccharomyces cerevisiae BY4741 SeMeCo community; assay: z-score of subpopulation abundance vs DMSO median, subpopulation auxotrophic for LUM; higher = larger share of this subpopulation than in DMSO controls; details: 10 µM; 24 h; SM minimal medium; subpopulation (auxotrophy): LUM
Summary of the method: as §1

[15] = tested on: Saccharomyces cerevisiae BY4741 SeMeCo community; assay: z-score of subpopulation abundance vs DMSO median, subpopulation auxotrophic for HLUM; higher = larger share of this subpopulation than in DMSO controls; details: 10 µM; 24 h; SM minimal medium; subpopulation (auxotrophy): HLUM
Summary of the method: as §1

[16] = tested on: Saccharomyces cerevisiae BY4741 SeMeCo community; assay: z-score of subpopulation abundance vs DMSO median, subpopulation auxotrophic for HU; higher = larger share of this subpopulation than in DMSO controls; details: 10 µM; 24 h; SM minimal medium; subpopulation (auxotrophy): HU
Summary of the method: as §1

[17] = tested on: Saccharomyces cerevisiae BY4741 SeMeCo community; assay: z-score of subpopulation abundance vs DMSO median, subpopulation auxotrophic for HUM; higher = larger share of this subpopulation than in DMSO controls; details: 10 µM; 24 h; SM minimal medium; subpopulation (auxotrophy): HUM
Summary of the method: as §1

SMILES | mean cell size [1] | z-score of prototroph abundance [2] | z-score of subpopulation abundance [3] | z-score of subpopulation abundance [4] | z-score of subpopulation abundance [5] | z-score of subpopulation abundance [6] | z-score of subpopulation abundance [7] | z-score of subpopulation abundance [8] | z-score of subpopulation abundance [9] | z-score of subpopulation abundance [10] | z-score of subpopulation abundance [11] | z-score of subpopulation abundance [12] | z-score of subpopulation abundance [13] | z-score of subpopulation abundance [14] | z-score of subpopulation abundance [15] | z-score of subpopulation abundance [16] | z-score of subpopulation abundance [17]
CCOC(=O)C1=C[C@]2(CC)CCCN3CCc4c(n1c1ccccc41)[C@@H]32 [Vinpocetine] | 12.3 ± 0.23 | -0.9 | 2.07 | 0.01 | 0.11 | -0.46 | 0.81 | 0.73 | 0.55 | 1.1 | 0.11 | -0.1 | 0.39 | 0.25 | 0.54 | – | –
CC(=O)O[C@H]1C[C@@]2(C)[C@@H](C[C@@H](O)[C@H]3[C@@]4(C)CC[C@@H](O)[C@@H](C)[C@@H]4CC[C@@]32C)/C1=C(\CCC=C(C)C)C(=O)O [Fusidate Sodium] | 12.64 ± 0.067 | -0.65 | 0 | -0.11 | 0.34 | 1.44 | 0.21 | – | 0.57 | -0.27 | 1.13 | 1.2 | 1.04 | -0.25 | -0.08 | 2 | –
COc1ncnc(NS(=O)(=O)c2ccc(N)cc2)c1OC [Sulfadoxine] | 12.47 ± 0.085 | -0.71 | -0.15 | -0.42 | 1.05 | -0.14 | 0.85 | -0.89 | -0.26 | 0.98 | 0.34 | 0.31 | 0.02 | -0.34 | – | 0.53 | –
Nc1ccc(S(=O)(=O)c2ccc(N)cc2)cc1 [Dapson] | 12.5 ± 0.26 | -0.54 | 0.68 | 0.59 | 0.04 | 0.61 | 0.91 | 0.51 | 0.93 | 0.45 | 0.32 | 0.22 | -0.14 | 0.92 | – | 0.31 | –
CC(C)c1nc(N(C)S(C)(=O)=O)nc(-c2ccc(F)cc2)c1/C=C/[C@@H](O)C[C@@H](O)CC(=O)O [Rosuvastatin] | 11.22 ± 0.092 | -2.69 | -1.77 | 2.53 | -1.39 | 4.84 | 1.31 | 0 | 2.17 | 1 | 5.32 | 1.68 | – | – | 2.76 | 1.77 | 2.38
O=C1N=C(O)NC1(c1ccccc1)c1ccccc1 [Phenytoin Sodium] | 12.527 ± 0.0075 | -0.72 | -0.37 | 0.11 | 1.21 | -0.03 | 0.96 | -0.6 | -1.02 | 0.67 | -0.83 | 0.17 | – | -0.31 | 1.18 | -0.05 | 0.83
COc1cc(O)c(C(=O)Nc2nc(C(=O)NCCN(C(C)C)C(C)C)cs2)cc1OC [Acotiamide hydrochloride] | – | -0.4 | -0.47 | -0.26 | – | – | 0.52 | -0.2 | – | 0.4 | -0.16 | 0.19 | 0.13 | -0.38 | -0.39 | 0.71 | –
